# Source: PubChem (several laboratories)
# Shown are actives, neighbours in structure and some others; about 3.6% of the full set was active somewhere.
# FAS-TE inh – FAS thioesterase (human) inhibition; 0.67% of 360,000 active; inhibition, % at 15 µM; recombinant FAS-TE, OMFH fluorogenic substrate, fluorescence endpoint;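 active = compounds whose normalised, plate-corrected inhibition of enzyme fluorescence in the single-dose primary screen is 50% or more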;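 note: 0% = DMSO with enzyme and 100% = substrate without enzyme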
# NRP1-CendR mod – NRP-1/CendR interaction modulation | AID 602438 | 0.85% of 360,000 active | O14786 | FAM-RPARPAR peptide binding to NRP-1, fluorescence polarization | inhibition, % at 25 µM;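 active = inhibition or corrected inhibition above about 18%, plus a signal ratio from 0.5 to 1.5, limit read from the data, passing the limit was not always enough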
# Target sequence (O14786 whole entry, looked up): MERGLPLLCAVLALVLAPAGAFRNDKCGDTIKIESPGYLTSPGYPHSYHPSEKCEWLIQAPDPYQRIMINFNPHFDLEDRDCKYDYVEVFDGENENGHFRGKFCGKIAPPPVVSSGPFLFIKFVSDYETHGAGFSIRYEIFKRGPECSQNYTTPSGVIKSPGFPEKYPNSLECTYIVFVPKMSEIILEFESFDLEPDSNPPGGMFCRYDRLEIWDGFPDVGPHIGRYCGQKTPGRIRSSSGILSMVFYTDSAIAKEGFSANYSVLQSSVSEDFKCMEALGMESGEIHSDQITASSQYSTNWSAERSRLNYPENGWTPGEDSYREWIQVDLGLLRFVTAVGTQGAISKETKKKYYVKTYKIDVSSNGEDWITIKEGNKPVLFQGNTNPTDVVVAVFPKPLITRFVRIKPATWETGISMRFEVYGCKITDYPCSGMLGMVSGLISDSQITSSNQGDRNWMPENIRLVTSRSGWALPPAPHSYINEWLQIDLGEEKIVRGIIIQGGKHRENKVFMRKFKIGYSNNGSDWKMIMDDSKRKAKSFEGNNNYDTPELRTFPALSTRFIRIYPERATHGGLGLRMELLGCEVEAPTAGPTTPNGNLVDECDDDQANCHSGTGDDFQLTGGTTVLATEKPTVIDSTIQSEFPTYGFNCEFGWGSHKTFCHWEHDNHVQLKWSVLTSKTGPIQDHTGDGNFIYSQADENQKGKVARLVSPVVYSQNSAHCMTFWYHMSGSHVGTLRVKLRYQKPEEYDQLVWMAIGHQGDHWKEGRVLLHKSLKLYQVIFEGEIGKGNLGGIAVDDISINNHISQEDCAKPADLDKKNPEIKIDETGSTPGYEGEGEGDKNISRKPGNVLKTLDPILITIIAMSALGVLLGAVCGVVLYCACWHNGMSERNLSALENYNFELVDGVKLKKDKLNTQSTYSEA
# NadD block – inhibitors of Staphylococcus aureus NadD. purified NadD enzyme, colorimetric absorbance read-out. 0.78% of 360,000 active. AID 602399. inhibition, % at 20 µM; in the data active = inhibition above about 26%
# CRFBP-R2 block – CRF-BP/CRF-R2 complex antagonism | HEK293 CRF-R2/CRF-BP, CRF-induced calcium fluorescence | inhibition, % at 11.8 µM | 0.59% of 350,000 active;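 active = inhibition of the ligand-induced calcium signal above about 50% at the single tested concentration, limit read from the data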
# Myeloid diff MLP – myeloid differentiation induction | 1% of 360,000 active | ER-HoxA9 myeloid progenitors, lysozyme-GFP differentiation, flow cytometry | calls only at 10 µM | AID 624256;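 active = normalized GFP-positive differentiation at or above the plate's own cutoff, the solvent-only control mean plus 3 SD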;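 note: cells exposed to compound for four days before flow analysis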
# FAS-TE conf – confirmation of human fatty acid synthase thioesterase inhibitors | recombinant FAS-TE, OMFH fluorogenic substrate, fluorescence | AID 624325 | 45% of 2,300 active | shares compounds with FAS-TE inh | inhibition, % at 15 µM;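 active = compounds inhibiting the enzyme by at least 50% at 15 µM in any one of the replicates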;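 note: 0% = enzyme with DMSO only and 100% = wells lacking enzyme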
# NadD inh conf – NadD (S. aureus) inhibition, single concentration confirmation | shares compounds with NadD block | purified S. aureus NadD, colorimetric enzyme assay | inhibition, % at 20 µM | 13% of 2,000 active | AID 624309; in the data active = inhibition mostly above about 42%, no sharp cut-off; inactive = mostly below about 42%
# Myeloid diff – promotes myeloid progenitor differentiation; shares compounds with Myeloid diff MLP; ER-HoxA9 myeloid progenitors, GFP/Mac1 double-positive flow; calls only; 2% of 2,300 active;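 active = share of green or green-and-red cells above 9 and 9% in run 1 or 4 and 3% in run 2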
# GFP autofluor – counter-screen for myeloid differentiation promoters: compound fluorescence | shares compounds with Myeloid diff MLP | ER-HoxA9 myeloid progenitors, no estrogen, GFP autofluorescence flow cytometry; vehicle wells 0%, positive control 100% | fluorescence response, % (test concentration not listed) | 7.4% of 2,300 active;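 active = over 5% cells positive for green fluorescent reporter, or over 2% positive for both it and APC stain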;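 note: range taken on the double positive population between DMSO and positive control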
# * hit, by the source's call; i = inactive; · = no result shown; + = active, no number.
SMILES,FAS-TE inh,NRP1-CendR mod,NadD block,CRFBP-R2 block,Myeloid diff MLP,Myeloid diff,GFP autofluor,others
c1ccc(C2(NC3=NCCO3)CCCCC2)cc1,-80.9,1.2,-2.0,7.8,i,·,·,
CCC(=NC(C)c1ccccc1)c1c(O)[nH]c(=O)[nH]c1=O (configuration not stated),-3.2,8.0,-2.0,-5.5,+,i,0.8,
O=C1NCN(c2ccccc2)C12CCN(C(c1cccc3ccccc13)c1nnnn1-c1ccc3c(c1)OCCO3)CC2 (configuration not stated),87.5*,11.0,31.2*,·,i,·,·,FAS-TE conf=8.2;NadD inh conf=19.1
Cc1ccc2c(c1Cl)NC(C(=O)O)C1CC(Sc3ccccc3[N+](=O)[O-])C(Cl)C21 (configuration not stated),31.9,8.0,35.7*,-22.9,i,·,·,NadD inh conf=31.1
CS(=O)(=O)c1ccc(C2=C(CNC(=O)c3cccs3)[C@H]3CC[C@@H](C2)N3Cc2ccccc2)cc1,-7.4,-13.3,1.4,-5.6,i,·,·,
Fc1ccccc1N1CCN(Cc2ccc3c(c2)OCO3)CC1,1.5,-6.2,7.1,14.7,i,i,0.3,
Cc1nn(Cc2ccccc2)c(Cl)c1C(=O)OC(C)C(=O)Nc1ccc(F)cc1Cl (configuration not stated),-5.7,-2.3,-3.8,17.0,i,i,1.1,
CCOC(=O)C1SC2(C(F)(F)F)CC1(O)c1c(C)cc(C)nc1O2 (configuration not stated),-1.7,8.1,2.2,-4.3,+,i,0.3,
CC(N)Cc1c[nH]c2c1ccc1ccccc12 (configuration not stated),1.1,-5.2,0.0,-4.2,i,i,1.1,
O=c1[nH]c2ccccc2n1C1CCN(C(c2ccccc2)c2nnnn2-c2ccc3c(c2)OCCO3)CC1 (configuration not stated),39.5,-2.2,31.2*,·,i,·,·,NadD inh conf=9.0
Oc1ccc2c3c1OC1c4oc5ccccc5c4C[C@@]4(O)[C@@H](C2)N(CC2CC2)CC[C@]314 (some centres not stated),-0.6,-4.2,-6.1,-4.5,·,·,·,
O=C1NC(=O)N(Cc2ccccc2Cl)C(=O)/C1=C/N1CCOCC1,-9.8,-126.1,3.5,15.4,i,i,0.8,
COc1ccc(C2=NCC(=O)N(CC(=O)NCc3ccco3)c3sc4c(c32)CCCC4)cc1,3.4,-2.6,13.4,-0.3,i,i,1.0,
COC1C(OC(=O)c2ccc(C)[nH]2)C(O)C(Oc2ccc3c(O)c(NC(=O)c4ccc(O)c(CC=C(C)C)c4)c(=O)oc3c2Cl)OC1(C)C (configuration not stated),10.4,-73.6,31.4*,18.6,i,·,·,NadD inh conf=50.4*
CCCCCCn1c(=O)c(C(=O)Nc2c(C)n(C)n(-c3ccccc3)c2=O)c(O)c2ccccc21,15.3,3.3,32.1*,2.0,i,·,·,NadD inh conf=7.2
c1ccc2c(c1)CN(Cc1ccc3c(c1)OCO3)Cc1cnnn1-2,-4.0,-0.8,4.5,-1.3,i,·,·,
O=c1[nH]c2ccccc2n1C1CCN(C(c2nnnn2-c2ccc3c(c2)OCCO3)C2CC2)CC1 (configuration not stated),9.7,1.1,6.1,·,i,·,·,
O=C1NCN(c2ccccc2)C12CCN(C(c1cccc3ccccc13)c1nnnn1Cc1ccccc1)CC2 (configuration not stated),79.1*,10.4,31.8*,·,i,·,·,FAS-TE conf=4.0;NadD inh conf=18.2
O=P(Oc1ccccc1)(Oc1ccccc1)N1CCOCC1,-6.2,5.2,-0.4,-7.5,i,·,·,
C[C@]12CC[C@@H](O)CC1=CC(=O)C1C2CC[C@]2(C)C(=O)[C@H](O)CC12 (some centres not stated),-1.2,-5.9,1.8,-4.3,i,·,·,
Cc1cc(CN(C)C)c(OC(=O)N(C)C)cc1C,-6.6,-0.8,4.6,-6.9,i,·,·,
Cc1cc(NC(=O)COC(=O)c2c(C)nn(Cc3ccccc3)c2Cl)no1,-8.7,-1.3,-6.2,-1.1,i,+,0.3,
CC1CN1P(=O)(Oc1ccc2ccccc2c1)N1CC1C (configuration not stated),-2.1,14.4,-7.7,-5.0,i,·,·,
CCC(C)OC(=O)c1c(N)n(Cc2cccs2)c2nc3ccccc3nc12 (configuration not stated),9.8,-19.4,8.1,-4.4,i,·,·,
Nc1c(C(=O)OCc2ccccc2)c2nc3ccccc3nc2n1Cc1cccs1,16.4,1.6,30.2*,-10.1,i,·,·,NadD inh conf=23.4
SMILES,FAS-TE inh,NRP1-CendR mod,NadD block,CRFBP-R2 block,Myeloid diff MLP,Myeloid diff,GFP autofluor,others
O=c1[nH]c(=S)[nH]c(O)c1N=Nc1ccc2c(c1)OCO2,1.0,-84.7,-7.9,10.4,i,·,·,
O=c1[nH]c(=S)[nH]c(O)c1N=Nc1ccc2c(c1)OCCO2,-1.8,-138.3,-5.3,5.3,+,i,0.5,
COC(=O)[C@@H]1N=C(c2ccc(OC)cc2)O[C@]12C(=O)N(C)c1ccc(Cl)cc12,0.5,-54.4,-1.8,·,i,·,·,
CN1CCc2cc(O)cc3c2[C@H]1Cc1ccc(O)c(O)c1-3,0.0,1.8,-5.9,-15.2,i,·,·,
Cc1ccc(OP2(=O)Nc3cc(C)c(C)cc3S2)cc1 (configuration not stated),-5.7,2.6,7.8,-4.2,i,·,·,
CCN(CC)C(=O)c1ccc(NC(=O)c2cccc(S(=O)(=O)N3CCN(Cc4ccccc4)CC3)c2)cc1,13.4,-8.7,-2.5,-1.6,i,i,1.3,
CCN1CCOC(c2ccccc2)C1 (configuration not stated),-7.2,9.8,-3.4,6.4,i,·,·,
CC1CC2C(C(O)CC3(C)C(O)CCC23)C2(C)CCC(=O)C=C12 (configuration not stated),-9.8,3.1,3.0,-6.6,i,·,·,
O=C(Nc1cccc2ccccc12)N1Cc2ccccc2-n2nncc2C1,0.1,-0.9,-6.1,-12.3,i,·,·,
O=c1[nH]c2ccccc2n1C1CCN(C(c2ccccc2OC(F)(F)F)c2nnnn2-c2ccc3c(c2)OCCO3)CC1 (configuration not stated),82.6*,7.3,28.9*,·,i,·,·,FAS-TE conf=19.0;NadD inh conf=10.7
COC(=O)C1=C(c2ccc(F)cc2OCc2ccccc2)C[C@@H]2CC[C@H]1N2C(=O)NCCO,-4.2,1.1,-1.7,0.2,i,·,·,
